ChEMBL document CHEMBL3988442, “University of Dundee, Small-Polar-MMV Screening Library” (2021)
Out of some 48,000 compounds screened, about 13,000 (27%) showed an effect of 50% or more. This is one part of the list.

What follows are molecules tested on Wolbachia pipientis (assay: Anti-Wolbachia Cell-Based Screen). Details: 5 µM.
Format: functional
Set-up: scale not given: in the data most compounds retested in dose-response had high values

Compound | Percent Effect [%]
Cc1cc(CN2CCN(C(=O)NC(C)c3cccnc3)CC2)on1 (configuration not stated) | -9.533
Cn1cncc1CN1CCC2(CC1)CCN2c1ncccn1 | 0.5048
O=C(O)C(F)(F)F.c1ccc(CN2Cc3nccn3CC(Cn3cncn3)C2)nc1 (configuration not stated) | 98.39
O=C(O)C(F)(F)F.O=C(c1ccc2ccccc2n1)N1CCC2(CCN2c2ncccn2)C1 (configuration not stated) | 82.49
CC(C)(C)Cc1noc2ncc(C(=O)N3CCCSCC3)cc12 | -8.808
NC(=O)c1ccc(S(=O)(=O)NC2CCN(Cc3ccccc3)C2=O)cc1 (configuration not stated) | -1.969
CN(C)C(=O)CO[C@H]1CN(Cc2ccoc2)[C@@H]2COC[C@H]12.O=C(O)C(F)(F)F | 107.9
c1ccc(CCCN2CCN(CCn3cncn3)CC2)cc1 | 3.655
CC(C)(O)C1CCCN(C(=O)Nc2nc(-c3ccccc3)ns2)C1 (configuration not stated) | -3.959
O=C(Nc1ccccc1)C1CN(CC2CC2)CC12CCOCC2.O=C(O)C(F)(F)F (configuration not stated) | -9.303
Cc1nc(C)n(CC2CCCCN2CCCS(N)(=O)=O)n1 (configuration not stated) | -48.39
COc1ccc(-c2n[nH]cc2CN(C)CCC2CCOCC2)cc1F | -12.67
CC(C)(C)NS(=O)(=O)c1ccccc1CNCc1cccc(O)c1 | -1.047
COc1ncccc1NC(=O)N1CCC(c2ccc(O)cc2)CC1 | -2.726
O[C@@H]1CN(Cc2cccnc2)C[C@H]1Oc1ccccc1 | 103.4
CCNC(=O)N1CCCCC1CCO (configuration not stated) | -12.11
CO[C@@H]1CCN(S(=O)(=O)c2cn(C)cn2)[C@H]1Cc1ccccc1 | -1.543
Cc1ccc(-n2cc(CN3CCOCC(CN(C)C)C3)cn2)cc1C (configuration not stated) | -29.82
c1cnn(CCC2CCN(Cc3ccc4[nH]ccc4c3)CC2)c1 | -20.25
CC(C)C[C@H](N)COc1cccc(F)c1Oc1cccc(Cl)c1 | 101.2
COCCN1CCC(CN(CC2CCCO2)C(=O)CCNC(C)=O)CC1 (configuration not stated) | -5.608
CCOC(=O)N1CCN(c2nc(NCCO)c3ccccc3n2)CC1 | -13.13
CCc1cnc(N2C[C@@H]3[C@@H](C(=O)NC(C)C)CCS(=O)(=O)[C@@H]3C2)nc1 | -2.445
O=C(NC[C@H]1CCCC[C@H]1O)c1cccc2[nH]c(-c3cccs3)nc12 | 118.3
CC(C)OCCN(C)CC(c1cccs1)N1CCOCC1 (configuration not stated) | -0.1545
CC(NC(=O)COc1ccc(Cl)cc1Cl)c1nncn1C(C)C (configuration not stated) | 0.4331

Compound | Percent Effect [%]
COc1ccc(OC)c(CN2CCC(c3cc(O)nc(C)n3)C2)c1 (configuration not stated) | 99.72
CN(C)C(=O)CCC[S+]([O-])Cc1cc(Cl)ccc1Cl (configuration not stated) | 0.1259
O=C(CSc1nnc[nH]1)NCc1cccs1 | -6.872
Cn1ncc2c(N3CCS(=O)(=O)CC3)nc(C3CCCC3)nc21 | -3.304
COc1ccc(C(=O)O)c(OCC(=O)NC(C)c2ccccc2)c1 (configuration not stated) | -11.95
CCCN1CCC(N(C)CCC(=O)Nc2ccccc2SC)CC1 | -1.207
CC(C)c1cc2c(s1)NC(c1ccccc1)NC2=O (configuration not stated) | 97.8
CCCS(=O)(=O)N1CCC2(CC1)CC(=O)N(Cc1cc(F)cc(F)c1)C2 | 128.2
Cc1ccc(C2CCCCCN2Cc2cn(C)nc2C)s1 (configuration not stated) | 10.12
CSCCC1c2nc[nH]c2CCN1Cc1ccccc1C#N (configuration not stated) | -9.025
Cc1cc(S(=O)(=O)N2CCC(S(C)(=O)=O)CC2)ccc1F | -10.45
COCCN1CCC2(CCCN(C(=O)c3ccoc3C)C2)C1=O (configuration not stated) | -2.249
N#Cc1ccccc1C(=O)N1C[C@H]2CC[C@@H]1CN(c1ncccn1)C2 | -29.72
CCC[C@H]1CN(Cc2cc(C)no2)C[C@@H]1NC(=O)C1(COC)CCC1 | -6.466
CC(C)c1cc(C(=O)N2CCc3ccccc3C2C(=O)O)n(C)n1 (configuration not stated) | 5.563
CC(=O)N1CCN(C(=O)CCCc2nc(C(C)C)no2)CC1 | -8.538
N#Cc1cccc(S(=O)(=O)NC(=O)CCOCC(F)(F)F)c1 | 2.733
O=C(c1ccc(-n2cccn2)nc1)N1CCC(Nc2cccnn2)CC1 | -1.733
Cc1cccc(-c2nc(C)nn2CC(=O)NC(C)C2CC2)c1 (configuration not stated) | 96.27
CN(CCc1cn[nH]c1)C(=O)C(c1ccc(F)cc1)N(C)C (configuration not stated) | -6.005
N#Cc1ccc(CN(CC(N)=O)C2CCCC2)cc1 | -1.161
CC(C)N1CCC(c2n[nH]cc2S(C)(=O)=O)CC1 | 115.7
O=C1CCNC(=O)N1CC(=O)N1CCC1c1ccc(F)cc1 (configuration not stated) | 13.18
COc1ccc(C(C)NC(=O)Nc2nnc(C)s2)c(OC)c1 (configuration not stated) | 5.487
COc1ccc(Oc2ncccc2C(N)=O)cc1CN1CCCC1 | -15.13
COCc1nnc(C(=O)N(C)Cc2cnc3ccccn23)o1 | -16.21

Compound | Percent Effect [%]
C[S+]([O-])CCCNC(=O)c1cc(Br)c2c(c1)OCCO2 (configuration not stated) | -5.642
CC(C)NC(=O)Nc1ccc2c(c1)ncn2CC(=O)NCCN(C)C | 117
COc1ccccc1OCC(=O)Nc1ncccc1Cl | -0.249
CS(=O)(=O)N1CCC2(CC1)CN(CC1CC1)CC21CCNC1=O.O=C(O)C(F)(F)F (configuration not stated) | -40.94
CC(NC(=O)c1cccc(CCC(C)(C)O)c1)c1nnc(N)s1 (configuration not stated) | -8.452
CCOC(=O)CNC(=O)C1CN(C(=O)c2cnccn2)C1 | 12.27
O=C1OCCN1CC(=O)N1C[C@H]2CC[C@@H]1CN(C(=O)c1ccccc1)C2 | -14.7
Cc1cc(CNC(=O)CCc2ccc(S(N)(=O)=O)cc2)no1 | -2.333
CC(C)(C)N1CC(C(=O)N2CCN(CCn3cncn3)CC2)CC1=O (configuration not stated) | -32.16
O=C(CCOc1ccccc1)N1CCC(Nc2cccnn2)CC1 | -3.199
COc1c(C)cc(CNCc2ccnc(N3CCOCC3)c2)cc1C.Cl | 93.56
Cc1cc(C)n(C2CCCN(C(=O)c3cnc4onc(C)c4c3)C2)n1 (configuration not stated) | 3.729
CC(C)CN(CC(O)c1ccccc1)C(=O)Nc1nccs1 (configuration not stated) | 92.63
Cc1ccc(CN2CCOCC3(CCN(Cc4cccs4)C3)C2)o1.O=C(O)C(F)(F)F.O=C(O)C(F)(F)F (configuration not stated) | 110.5
CSCc1cccc(S(=O)(=O)N2CCC(C)CC2)c1 | -3.451
Cc1c[nH]c(C2COCCN2C(=O)CCc2c(C)n[nH]c2C)n1 (configuration not stated) | 111
Cn1cc(CN(CC2(O)CNCCOC2)C2CCCCC2)cn1 (configuration not stated) | 106.6
CCc1cc(CNC(=O)c2cc(NC(=O)C(C)C)ccc2Cl)[nH]n1 | -9.115
O=C(COCC(F)(F)C(F)F)N1CCC2(CCCN(CC3CC3)C2=O)C1 (configuration not stated) | -8.945
Cc1cc(C(=O)N2CCN(c3nc4c(C(C)C)cccc4s3)CC2)no1 | 100.9
CN1CCS(=O)(=O)[C@@H]2CCN(C(=O)CC(C)(C)C)CC[C@@H]21.O=C(O)C(F)(F)F | 96.97
Cc1cnn(CC2CCCN2Cc2nnsc2Cl)c1 (configuration not stated) | -1.868
Cc1ccc(-c2nc(CNCC3CN(C)CCO3)co2)cc1 (configuration not stated) | 108.3
CN(C)C(=O)CS(=O)(=O)Cc1cc(Cl)c2c(c1)OCO2 | 2.003
O=C1N(CCc2ccccc2)CCCC1(O)CNCc1ccc(F)cc1 (configuration not stated) | 10.95
Cn1c(Nc2ccc(F)cc2)c(C#N)c(=O)n(C)c1=O | 7.851

Compound | Percent Effect [%]
O=C(O)C(F)(F)F.O=S(=O)(c1cccs1)N1CC[C@H]2[C@H]1CCN2CC1CC1 | -12.79
COC(=O)N1CCCC(C(=O)NCc2cc3cccc(OC)c3o2)C1 (configuration not stated) | -3.243
CC(C)[C@@H]1CN(C2CCN(Cc3ccccc3)CC2)C[C@H]1NS(C)(=O)=O | 57.6
NC(=O)CCn1cc(CNCc2csc(N)n2)c2ccccc21 | -0.3339
CC(C)n1ncc2cc(NC(=O)N3CCC(N4CCCC4)C3)cnc21 (configuration not stated) | -0.151
COCCN(Cc1noc(-c2ccc(OC)cc2)n1)C1CC1 | 20.29
O=C(Cn1c(=O)oc2ccccc21)NCC(O)c1ccc2c(c1)CCO2 (configuration not stated) | -5.514
CS(=O)(=O)NCC(=O)N[C@H]1CN(c2cnccn2)C[C@@H]1C1CC1 | 0.2443
CN1CC(c2ccccc2)CC12CCN(C(=O)c1cccnc1)CC2 (configuration not stated) | -3.135
Cc1nnc2n1CCN(C(=O)CN1C(=O)CSc3ccccc31)C2 | -16.29
CC(C)N(CCS(C)(=O)=O)Cc1csc(-c2ccccc2F)n1 | -5.187
NC(=O)CN1CCC(c2cccc(Oc3ccccc3)n2)CC1 | 173
COc1cccc(COCC(=O)N2CCC(CC(N)=O)CC2)c1 | -12.19
CC(C)c1n[nH]c(C2CN(Cc3nnc(C4CC4)o3)CCO2)n1 (configuration not stated) | -9.108
Cn1nc(C(=O)NCc2ccccn2)c2c1CCS(=O)(=O)C2 | 2.968
O=C(O)c1cccc(C2CCCN(S(=O)(=O)N3CCOCC3)C2)c1 (configuration not stated) | 13.32
Cc1cc(-c2nn(C)c(Cl)c2CN2Cc3ccccc3C(O)C2)no1 (configuration not stated) | 9.326
CNC(=O)c1sccc1S(=O)(=O)Nc1ccc(C)cc1 | 10.06
OC(CN(Cc1ccccc1)Cc1ccon1)c1ccco1 (configuration not stated) | 27.39
O=C(CSCC1CC1)N1CCC2(CCCN(C3CCOCC3)C2=O)C1 (configuration not stated) | 90.41
CC(C)Oc1ccccc1CNC(=O)N(C)CC(F)F | -6.331
CCc1nc(C2CCCN2c2ncc(C(F)(F)F)cc2Cl)no1 (configuration not stated) | 16.09
Cc1nn(CC(=O)N2CCC(Nc3cccnn3)CC2)c(C)c1Cl | -11.96
CCCc1c(C2CCOC(C)(C)C2)nc(N)c(C#N)c1-c1cnn(C)c1 (configuration not stated) | 105.7
